From PubChem BioAssay
Only some compounds are listed: those with a hit (about 11% of all), similar ones and a draw of the others.
IMPase inh – cell-permeable inhibitors of inositol monophosphatase (IMPase); CHO-M1 cells, IP1 accumulation, HTRF TR-FRET ratio; inhibition (IP1 accumulation), % at 46.1 µM; 120,000 tested, under 10 active; AID 901; active means well fitted curve in the direction sought with a large enough effect in the signal ratio, not every such curve was filed as active; inconclusive means small, poorly fitted or top-dose-only effect, or a change in a side signal; inactive means no such curve, though single readings can be large or run the other way; the % refers to the signal ratio;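 further: cells stimulated with carbachol in lithium chloride buffer; plate controls were DMSO basal wells for no effect and reference inhibitor wells for full effect; higher means more IMPase inhibition seen as more IP1 and lower FRET ratio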
Target sequence (P97697 whole entry, looked up): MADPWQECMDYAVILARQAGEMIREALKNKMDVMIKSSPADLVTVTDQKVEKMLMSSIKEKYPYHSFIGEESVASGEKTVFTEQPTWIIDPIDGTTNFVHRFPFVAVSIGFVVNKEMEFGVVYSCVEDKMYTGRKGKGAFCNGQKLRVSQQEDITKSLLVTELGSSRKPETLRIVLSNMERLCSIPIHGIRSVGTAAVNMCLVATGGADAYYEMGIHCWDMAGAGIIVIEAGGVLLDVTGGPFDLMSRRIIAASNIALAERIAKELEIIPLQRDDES
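In this qHTS, compounds (final up to 46 uM) act on CHO-M1 cells that are then activated through the M1 receptor with carbachol, in pH 7.4 buffer containing 50 mM LiCl, for 30 min. IP1 accumulation is quantified by the IP-One immunoassay.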
PNC assembly inh – perinucleolar compartment assembly inhibition. PC3M PTB-GFP, PNC prevalence imaging, 16 h; stronger effect = lower value. activity change (PNC), negative = inhibition, % at 10 µM. hit rate 3.1% among 140,000;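 active means readout at or below -70, meaning at least 70% loss of cells showing the perinucleolar compartment, a nuclear body marking cancer cells; inconclusive means readout between -30 and a set limit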;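 further: plate controls were DMSO wells for no effect and camptothecin positive control wells for full effect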
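PC3M cells stably expressing PTB-GFP, 750–1000 cells/well, treated 16 h at 37 °C with compound (23 nl of library stock), in duplicate. After paraformaldehyde fixation and Hoechst stain, imaged at 20x; PNC prevalence scored by image analysis.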
HPGD inh – HPGD (human) dehydrogenase inhibition | purified HPGD, NADH fluorescence kinetic, PGE2 substrate | Potency, µM, for the others: top-dose activity change, negative = inhibition, actives largely listed as inhibitors | hit rate 4.3% among 150,000; further: potency means the concentration at half of the fitted maximal effect
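20 nM HPGD preincubated 15 min at room temperature with compound in 50 mM Tris-HCl pH 8, 0.01% Tween 20. Started with 1 mM NAD+ and 30 uM prostaglandin E2; NADH fluorescence (360/450 nm) read 5 times over 30-s intervals, last minus first.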
IMPase Li cell – IMPase inhibition in cells with lithium potentiation; CHO-M1 cells, IP1 TR-FRET (IP-One), carbachol + lithium; Potency, µM (series often up to 59.4 µM), inactives show at the top dose activity, negative = IMPase inhibition, usual class: inhibitors; hit rate 0.35% among 210,000; active means well fitted inhibition curve with a large enough effect; inconclusive means small, poorly fitted or top-dose-only effect; inactive means no such curve, though single readings can be large or run the other way;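 further: IP1 builds up when IMPase is blocked and the TR-FRET signal falls; potency means the concentration at half of the fitted maximal effect; plate controls were basal vehicle for no effect and high inhibitor control for full effect; nearly all actives have a fitted effect of over 50% in size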
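Concentration–response in CHO-M1 cells, lithium-potentiated; 30 min at 37C. IP1 detected by competitive TR-FRET after 10 min lysis at RT. Hill-fitted AC50.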
ALDH1A1 block – blocks purified human ALDH1A1 activity; P00352; Purified ALDH1A1, NADH fluorescence, propionaldehyde substrate; Potency, µM (series often up to 75.3 µM), inactives show at the highest dose activity, negative = inhibition, most hits filed as inhibitors; hit rate 7.3% among 220,000;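 further: potency means the concentration at half of the fitted maximal effect; plate controls were no enzyme wells and a reference inhibitor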
Target sequence (P00352 whole entry, looked up): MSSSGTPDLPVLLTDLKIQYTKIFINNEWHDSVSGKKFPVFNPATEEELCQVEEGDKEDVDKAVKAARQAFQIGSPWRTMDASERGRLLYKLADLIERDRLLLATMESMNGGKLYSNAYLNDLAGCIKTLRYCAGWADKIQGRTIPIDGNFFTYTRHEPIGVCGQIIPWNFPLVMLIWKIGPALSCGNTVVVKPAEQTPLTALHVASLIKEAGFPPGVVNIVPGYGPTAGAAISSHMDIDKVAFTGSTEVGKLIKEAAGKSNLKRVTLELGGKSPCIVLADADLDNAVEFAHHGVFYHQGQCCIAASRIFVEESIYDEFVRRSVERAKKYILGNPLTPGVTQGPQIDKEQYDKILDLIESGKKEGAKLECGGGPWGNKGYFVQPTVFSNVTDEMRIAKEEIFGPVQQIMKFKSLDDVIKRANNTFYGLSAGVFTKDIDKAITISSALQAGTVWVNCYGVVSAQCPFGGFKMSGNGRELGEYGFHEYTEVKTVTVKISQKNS
* = called active by the depositor; u = inconclusive; x = no result given; [ ] = remark or other dose. Unless noted, the call rests on the fitted dose curve; in most records, active means well fitted inhibition curve with a large enough effect (not every such curve was filed as active); inconclusive means small, poorly fitted or top-dose-only effect, or another doubt; inactive means no such curve, though single readings can be large or run the other way. Unless noted, on the % scale 0 is the no-effect control and ±100 the full control effect.

SMILES	IMPase inh	PNC assembly inh	HPGD inh	IMPase Li cell	ALDH1A1 block
CC1(C)CCC[C@@](C)([C@H]2CC[C@]3(C)[C@@H]2[C@H](O)C[C@@H]2[C@@]4(C)CC[C@H](O)C(C)(C)[C@@H]4[C@@H](O)C[C@]23C)O1	x	x	-5%	20%	2%
Cc1cccc(NC(=O)c2ccc([N+](=O)[O-])s2)c1C	-2	u	-11%	16%	0.89µM*
COc1ccc(CC(=O)NNC(=S)Nc2ccccc2)cc1Cl	x	x	x	17%	u
CCc1nnc(NC(=O)c2ccc3nc(CC)c(CC)nc3c2)s1	x	x	x	6%	-2%
O=C(O)C1C2CCC(C2)C1C(=O)NCc1ccco1 (stereo not given)	2	-100*	-15%	-1%[38.3 µM]	35µM*
CCNC(=O)NS(=O)(=O)c1cnccc1Nc1cccc(Cl)c1	x	-90*	1%	-2%	1%
Cc1nc(SC2CC(=O)N(c3ccccc3)C2=O)n[nH]1 (stereo not given)	x	x	x	-9%	0.35µM*
O=C(NP(=O)(N1CCCC1)N1CCCC1)C1=C(N2CCOCC2)/C(=C/c2cccc([N+](=O)[O-])c2)CC1	x	x	x	3%	10µM*
Cc1ccc(OCC(=O)NCc2cccs2)cc1	7	u	22µM*	30%[38.3 µM]	-6%
Cc1ccc2nc(SCC(=O)NCc3ccco3)c(C#N)cc2c1	u	-18	7.9µM*	u	-8%
CC/C=C\CC[C@H](OC(=O)c1ccc(Br)cc1)C1=CCCCC1=O	x	x	x	x	1%[13.5 µM]
Cn1c(Cn2c(=O)sc3ccccc32)nnc1SCC(=O)NCC1CCCO1 (stereo not given)	-8	38	-15%	9%	2%
C/C(C[n+]1ccccc1)=N\N=C(N)N	x	x	-11%	13%	2%[13.5 µM]
O=C(c1ccc2c(c1)OCO2)N1CCCc2ccccc21	7	27	x	x	u
CCOC(=O)CNC(=O)CSc1nnc(-c2ccc(OC)cc2)n1CC	9[0.0738 µM]	-1	0%	7%	5%
COc1ccccc1NC(=O)c1ccc(-c2nn(C)c(=O)c3ccccc23)cc1	x	x	x	15%	6%
Cc1cc(C)n2nc(CC#N)c(C#N)c2n1	x	x	x	-9%	u
O=S(=O)(c1ccc(Cl)s1)N1CCN(Cc2ccccc2)CC1	5	-83*	-8%	49%[38.3 µM]	6%
COc1cccc(NC(=O)Nc2cccc(C(=O)O)c2)c1	x	x	x	-2%	6%
CCN(CCCCN1C(=O)c2ccccc2C1=O)c1ccc2c(c1)C(=O)N(C)C2=O	15	-16	10µM*	-3%[38.3 µM]	u
COc1ccc(NCc2nnc(SCC(=O)c3ccc(OC)cc3)n2C)cc1	-2	-27	-21%	45%[38.3 µM]	6.3µM*
CCc1nnc(NC(=O)CCN(c2cc(C)cc(C)c2)S(=O)(=O)c2ccc(Cl)cc2)s1	0	-94*	x	x	5%
CCOc1ccccc1N1CCN(c2nc(N)c(C#N)c(CC#N)c2C#N)CC1	-3	u	-30%	34%[38.3 µM]	20µM*
CC1(C)NC(=O)N(CC(O)COc2cc3ccccc3cc2C(=O)N2CCCCC2)C1=O (stereo not given)	-7	-1	-11%	4%[38.3 µM]	-11%
Cc1nonc1C1CCCN1Cc1cn[nH]c1-c1ccc2c(c1)OCO2 (stereo not given)	x	x	x	x	16µM*
SMILES	IMPase inh	PNC assembly inh	HPGD inh	IMPase Li cell	ALDH1A1 block
COc1ccccc1Oc1nnnn1-c1ccc(C(N)=O)cc1	-6	0	-8%	18%[38.3 µM]	13µM*
O=C(Cn1[nH]c(=O)c2ccccc2c1=O)Nc1cccnc1	x	x	x	-18%	5%
C=CCOC(=O)c1c(C)nc2cc3c(cc2c1C)OCO3	x	-1	u	1%	-27%
Cc1cc(C)cc(NC(=O)COc2ccc(C(=S)N3CCOCC3)cc2)c1	x	x	x	3%	9%
O=C(Nc1nccs1)C1CCCN1S(=O)(=O)c1ccc(Cl)cc1 (stereo not given)	3	u	-19%	-1%[38.3 µM]	18µM*
CCOC(=O)C1CCCN(C(=O)c2ccco2)C1 (stereo not given)	-8	-10	-3%	-11%[38.3 µM]	8.9µM*
Cc1cnc(C(=O)Nc2ccc(C(=O)N(C)C3CCCCC3)cc2)cn1	5	-21	13µM*	-5%[38.3 µM]	9%
Nc1nnc(SCC(=O)Nc2sc3c(c2C(=O)c2ccccc2)CCCC3)s1	x	31	-20%	14%	13µM*
COc1ccc(C(=O)/C=C2\NCC3c4ccccc4CCN3C2=O)cc1 (stereo not given)	6	-28	28µM*	-3%[38.3 µM]	7.9µM*
CCc1ccc(NC(=O)N(CCN2CCOCC2)Cc2ccc3c(c2)CCCN3CC)cc1	8	-24	u	39%[38.3 µM]	u
CCC(C)NC(=O)C1c2cc(OC)c(OC)cc2C(=O)N(C)C1c1cccs1 (stereo not given)	-1	10	-10%	-12%[38.3 µM]	-1%
Cc1c(N=C2NN=C(c3ccc(Cl)cc3)CS2)c(=O)n(-c2ccccc2)n1C	x	x	x	4%	18µM*
COCCn1c(C)cc(C(=O)COc2ccc(C)nc2[N+](=O)[O-])c1C	x	x	x	8%	10µM*
COc1cc(NS(=O)(=O)c2ccc(NC(=O)c3cccc(F)c3)cc2)nc(OC)n1	-2	x	x	x	x
COc1ccccc1NC(=O)N1CCC(c2nc3ccccc3o2)CC1	x	x	x	2%	2%
CSC(N)=NCCC[C@@H](N)C(=O)O	12	x	x	x	x
CC(Oc1ccc(F)cc1)C(=O)/C=C\N(C)C (stereo not given)	4	-88*	-26%	-8%	8%
COC(=O)C(CC(C)C)NC(=O)CSc1nc(-c2ccccc2)c(C#N)c(=O)[nH]1 (stereo not given)	u	7	-26%	8.9µM*	u
CN1CCN(C(CNS(=O)(=O)c2ccc(Cl)cc2)c2cccnc2)CC1 (stereo not given)	1	-100*	-8%	1%	-4%
Cc1ccc(-n2nnnc2SCC(=O)Nc2ccccc2-c2ccccc2)cc1C	0	-1	-17%	14%	u
COCCn1cnnc1SCC(=O)Nc1cccc(S(=O)(=O)N(C)c2ccccc2)c1	x	x	x	13%	5.6µM*
COc1ccc(C(C)=O)cc1COC(=O)c1cccnc1SC	x	x	x	-10%	10µM*
O=C(C1CCN(S(=O)(=O)c2cccc3cccnc23)CC1)N1CCN(c2ccccc2)CC1	1	-26	-1%	22%[38.3 µM]	0%
COC(=O)C1CCCCN1C(=O)CCc1nnc(CCc2c[nH]c3ccccc23)o1 (stereo not given)	x	x	x	16%	22µM*
C=CCc1cccc(C2C(C)CCC3C(=O)N4C(CCC(C)C4c4cccc(CC=C)c4)C(=O)N32)c1 (stereo not given)	x	x	x	x	6.3µM*
COc1cc(C(=S)N2CCCC2)ccc1O	5	12	28µM*	-16%[38.3 µM]	14µM*
CCOc1ccc(C(=O)CN2CCN(S(=O)(=O)c3ccc(F)cc3)CC2)cc1	-2	30	-1%	1%[38.3 µM]	20µM*
CS(=O)(=O)c1ccc(C(=O)NCC(c2ccco2)N2CCCCC2)cc1 (stereo not given)	x	x	x	12%	-1%
O=C(O)/C(=C\c1ccccc1OC(F)F)Sc1nnc(-c2ccc(F)cc2)o1	x	x	x	-11%	6%
COCCCn1c(=N)c(C(=O)NCC2CCCO2)cc2c(=O)n3cc(C)ccc3nc21 (stereo not given)	-1	x	x	x	x
